Laboratory results: PubChem BioAssay (NCI)
This is part of a sample that, as a whole, favours compounds with a hit. Of some 83,000 tested, about 20% had one in any assay.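 A percent growth of 40 corresponds to 60% growth inhibition; 0 means no net growth; -100 means all cells died. Active threshold: below 10.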 Values without a mark were called inactive. The source made the active and inactive calls.

What was measured:
Experiment in all cases: NCI-60 one-dose screen, 48 h (100 = growth as untreated, 0 = no growth, -100 = all killed)
Conditions in all cases: 10 µM unless noted
HCT-15 colon = test system: HCT-15 colon
HT29 colon = test system: HT29 colon
SNB-75 CNS = test system: SNB-75 CNS
SNB-19 CNS = test system: SNB-19 CNS
U251 CNS = test system: U251 CNS
PC-3 prostate = test system: PC-3 prostate
SK-MEL-5 melanoma = test system: SK-MEL-5 melanoma
UACC-62 melanoma = test system: UACC-62 melanoma
LOX IMVI melanoma = test system: LOX IMVI melanoma
SK-MEL-28 melanoma = test system: SK-MEL-28 melanoma

SMILES | growth (HCT-15 colon) | growth (HT29 colon) | growth (SNB-75 CNS) | growth (SNB-19 CNS) [%] | growth (U251 CNS) | growth (PC-3 prostate) [%] | growth (SK-MEL-5 melanoma) | growth (UACC-62 melanoma) | growth (LOX IMVI melanoma) | growth (SK-MEL-28 melanoma)
CC1CCCCC[N+]12CCCC2 (stereo not given) | 95.6% | 107% | 95% | 106 | 85.3% | 93.4 | 99.5% | 103% | 95.8% | 109%
CCCCCCCCCC(C)NC(=O)CCl (stereo not given) | 89.6% | 114% | 69.8% | 86.5 | 82.1% | 94.5 | 97.5% | 93.4% | 47.9% | 95.3%
COc1cc(N)c2nccc(C)c2c1OC | 115% | 111% | 103% | 109 | 99.4% | 108 | 101% | 93.7% | 96.2% | 115%
COCC(=O)NNc1[nH]c(-c2ccc(OC)cc2)cc1C#N | 107% | 110% | 120% | 114 | 103% | 97 | 117% | 99.4% | 110% | 120%
COC(=O)C(C)[C@H]1CC[C@@H]2[C@]1(C)CC=C1[C@]23C=C[C@]2(C[C@@H](OC(C)=O)CC[C@]12C)C(C(=O)OC)C3C(=O)OC (stereo not given in full) | 61.5% | 95.2% | 98.5% | 95.9 | 88.8% | 57.1 | 60.6% | 79.9% | 91.7% | 95%
CCCCCCCCCCCCCCCCNC(=S)N/N=C/c1ccc(O)cc1O | 50.7% | 37% | 113% | 89.1 | 59.6% | 63.5 | 63.4% | 56.5% | 60.6% | 88.7%
CC(=O)OC1CC2C3CCC4C[C@@H](NC(=O)C=C(C)C)CC[C@]4(C)C3CC[C@]2(C)[C@H]1C(C)N(C)C (stereo not given in full) | -38.7% (active) | -20.9% (active) | 8.51% (active) | 49.2 | 11.5% | 13.1 | -95.2% (active) | -52.6% (active) | -15% (active) | -91.3% (active)
O=C(/C=C/c1ccc(Cl)cc1)c1ccc(Cl)cc1 | 94.3% | 70.2% | 99% | 102 | 93.8% | 96.8 | 97.3% | 90.4% | 66.5% | 99.9%
CC(C)(C)C(=O)OCOP(=O)(OCOC(=O)C(C)(C)C)C1CC(O)N(O)C1=O (stereo not given) | 34.7% | 6.67% (active) | 51.2% | 16.1 | 6.74% (active) | 58.9 | 58.4% | 9.68% (active) | 30.4% | 8.22% (active)
CC(=O)NCCN | 94% | 101% | 89.7% | 98.8 | 97.3% | 92.3 | 108% | 102% | 93.3% | 108%
COC1NC(Cl)=C(C#N)C(C#N)(C#N)C1(C)C (stereo not given) | 121% | 108% | 105% | 115 | 105% | 122 | 111% | 98.9% | 98.7% | 124%
